Compounds with a hit are over-represented: about 14% of the library has one in this group of screens.
NS1 inh: inhibitors of influenza NS1 protein function; Potency, µM (top dose mostly 46.1 µM), for the others: at the highest dose activity, positive = more growth; 0.4% of 270,000 active; AID 2326; calls by dose curve; further: potency means the concentration at half of the fitted maximal effect; actives are rising curves; nearly all actives have a fitted effect of over 50% in size
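Recovery from NS1-induced slow growth read by OD600 in budding yeast switched to galactose assay medium (pH 6.0, -URA) at 1:100 dilution. Compound 23 nl per well; the matching strain lacking NS1 serves as control.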
LmPK inh: LmPK (Leishmania mexicana) enzyme inhibition. Potency, µM (series often up to 57.5 µM), for inactives: top-dose activity change, negative = inhibition, most hits filed as inhibitors. Q27686. purified LmPK, Kinase-Glo ATP luminescence, 1 h. 0.37% of 290,000 active; further: potency means the concentration at half of the fitted maximal effect; on the % scale 0 is the no-effect control and ±100 the full control effect
Target sequence (Q27686 whole entry, looked up): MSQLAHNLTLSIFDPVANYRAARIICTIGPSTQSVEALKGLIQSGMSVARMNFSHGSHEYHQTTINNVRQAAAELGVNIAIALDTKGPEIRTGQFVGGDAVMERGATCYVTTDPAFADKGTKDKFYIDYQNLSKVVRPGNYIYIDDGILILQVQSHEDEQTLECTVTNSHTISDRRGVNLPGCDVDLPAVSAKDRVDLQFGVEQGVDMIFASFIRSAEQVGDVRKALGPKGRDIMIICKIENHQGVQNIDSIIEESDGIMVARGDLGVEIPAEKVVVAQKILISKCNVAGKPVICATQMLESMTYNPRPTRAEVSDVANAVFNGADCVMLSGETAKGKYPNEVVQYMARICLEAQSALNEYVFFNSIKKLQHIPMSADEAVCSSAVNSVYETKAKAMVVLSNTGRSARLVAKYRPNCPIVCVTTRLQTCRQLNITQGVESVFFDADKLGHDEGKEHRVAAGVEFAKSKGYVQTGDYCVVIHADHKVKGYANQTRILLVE
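Purified LmPK (0.1 nM) with 0.5 mM PEP and 0.1 mM ADP in imidazole buffer pH 7.2 with MgCl2/KCl, 1 h at room temperature. ATP formed was read by luciferase luminescence and normalized to no-enzyme and uninhibited controls.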
Shiga toxin inh: inhibitors of Shiga toxin in Vero cells | Vero cells, Shiga toxin protein synthesis inhibition reporter | inhibition, % at 38.7 µM | 9.2% of 290,000 active | AID 2315; in the data active means inhibition mostly above about 28%, no sharp cut-off; inactive means mostly below about 43%; further: 0% is about no effect
Giardia FBPA inh: blocks Giardia fructose-bisphosphate aldolase activity; 0.71% of 290,000 active; Potency, µM (doses to about 59.6 µM), without a hit: at the top dose activity, negative = inhibition, hits mostly inhibitors; purified Giardia FBPA; AID 2451; A8B2U2; further: potency means the concentration at half of the fitted maximal effect; on the % scale 0 is the no-effect control and ±100 the full control effect; nearly all actives have a fitted effect of over 55% in size
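Giardia FBPA (40 nM reagent) was preincubated 10 min at RT with compound (up to 57.5 uM final), then substrate plus GAPDH/TPI/NAD/arsenate coupling system with diaphorase/resazurin was added; resorufin fluorescence (525/598 nm) was read after 20 min.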
CHX counter: affects cycloheximide protein synthesis inhibition readout, counter-screen; cell reporter, cycloheximide protein synthesis inhibition counterscreen; max response, %; 12% of 300,000 active; AID 2314; in the data active means max response mostly above about 13%, no sharp cut-off; inactive means mostly below about 14%; further: read at 38.3 µM for the half of the compounds with a filed dose; 0% is about no effect
Numbers without * were called inactive; ? = inconclusive; . = no result given; [ ] = remark or other dose. Unless noted, the call rests on the fitted dose curve; in most records, active means well fitted curve in the direction sought with a large enough effect; inconclusive means small, poorly fitted or top-dose-only effect, or another doubt; inactive means no such curve, though single readings can be large; an effect the other way counts as inactive or inconclusive.

SMILES	NS1 inh	LmPK inh	Shiga toxin inh	Giardia FBPA inh	CHX counter
COc1ccccc1C(c1nnnn1Cc1ccco1)N1CCN(c2cccc(C)c2C)CC1 (stereo unspecified)	?	5%	43*	1%	28*
CC(=O)NS(=O)(=O)c1ccc(NC(=O)CCC(=O)Oc2ccc(C)cc2)cc1	1%	4%	-15	3%	-7
CN1c2ccccc2C(C)(C)[C@]12C=Cc1cc(O)ccc1O2	5%	2%	58	-23%	38*
COc1cc(NC(=O)C/C(C)=N/NC(=O)Cc2ccc(Cl)cc2)c(OC)cc1Cl	6%	1%	-17	0%	-5
CCCCCN=c1ccn(Cc2ccccc2)c2ccccc12	.	.	.	8%	.
Cc1ccc(-n2c(-c3ccc(Cl)cc3)n[nH]c2=S)c(C)c1	?	20µM*	-5	24%	-2
Cc1ccc(NS(=O)(=O)c2ccc(Br)s2)nc1	-1%	0%	42	7.9µM*	8
CC(NS(=O)(=O)c1ccccc1)C(=O)NC1CCCC1 (stereo unspecified)	7%	-9%	-8	.	-3
COc1ccc2oc(-c3ccccc3[N+](=O)[O-])cc(=O)c2c1	-6%	2%	81*	0%	41*
Cc1nnc(N2C(=O)C(O)=C(C(=O)c3ccco3)C2c2cccc3ccccc23)s1 (stereo unspecified)	3%	5%	37*	-20%	1
COc1cccc(C(=O)Nc2cc3c(cc2Cl)OCCCO3)c1	-27%	-10%	84*	-5%	76*
Cc1ccccc1-c1nc(CS(=O)CC(=O)NCc2ccccn2)c(C)o1 (stereo unspecified)	17%	-1%	-9	7%	-7
Cc1ccc(NC(=S)/C(=C(\[O-])c2ccc(Cl)s2)[n+]2cccc(CO)c2)cc1C	.	2%	68*	-27%	40*
Cc1cccc(NC(=O)c2ccoc2C)n1	-6%	?	84*	5%	29*
Cn1c(N=NC(=O)c2ccccc2)c(O)c2ccccc21	-20%	-19%	33*	-13%	43*
CC(=O)c1cccc(NC(=O)N2CCC(NC(=O)C34CC5CC(CC(C5)C3)C4)CC2)c1	.	0%	-5	2%	2
O=C(O)C[C@@H](C(=O)O)C1c2ccccc2-c2ccccc21	0%	.	.	.	.
COc1cccc(Nc2nc3ccccc3n3cnnc23)c1	-9%	-3%	66	1%	15*
O=C(CSc1ncccn1)N/N=C/c1cccs1	0%	-1%	33	6%	12
O=C(NCCCN1CCOCC1)c1ccc2c(c1)N(Cc1cccc(Cl)c1)C(=O)CS2	-2%	2%	-13	5%	-7
Cc1nn(-c2ccccc2)nc1C(=O)Nc1ccc2c(c1)OCCO2	-33%	-4%	6	.	-2
CC[C@H](C)[C@@H]1NC(=O)[C@H](Cc2ccc(O)cc2)NC(=O)[C@@H](N)CSSC[C@@H](C(=O)N2CCC[C@H]2C(=O)N[C@@H](CC(C)C)C(=O)NCC(N)=O)NC(=O)[C@H](CC(N)=O)NC(=O)[C@H](CCC(N)=O)NC1=O	.	.	8	7%	-6
O=[N+]([O-])c1cccnc1NCCc1c[nH]c2ccccc12	-3%	2%	68*	-9%	31*
COc1ccc(C2CC(c3ccccc3)=NN2C(=O)c2ccc(F)cc2)cc1 (stereo unspecified)	2%	11%	-2	2%	11
CC(=O)Nc1ccc(S(=O)(=O)N2CCN=C2SCc2ccc(C)cc2)cc1	-12%	-3%	88*	.	50*
SMILES	NS1 inh	LmPK inh	Shiga toxin inh	Giardia FBPA inh	CHX counter
O=C(NC(=S)Nc1cccc(NC(=O)c2ccccc2Cl)c1)c1cccs1	11%	1%	10	-14%	15*
CCCCc1ccc(NC(=O)N[C@@H](CC(C)C)C(=O)O)cc1	7%	3%	-5	27%	10
CCOc1ccc(NC(=O)C2C3C=CC4(O3)C2C(=O)N(Cc2cccnc2)C4C(=O)NC2CCCCC2)cc1 (stereo unspecified)	7%	-3%	-3	-6%	-9
Cc1oncc1C(=O)Nc1cccc(C#N)c1	4%	-12%	-33	.	-2
O=C(Nc1ccc2c(c1)OCO2)C1CCN(S(=O)(=O)c2cccs2)CC1	-14%	-6%	42*	-14%	8.4*
COc1ccc(C2SCC(=O)N2c2nc3ccccc3s2)cc1 (stereo unspecified)	11%	-8%	111*	3%	42*
N#Cc1ccccc1CSc1nc2ccc(NC(=O)c3ccccc3C(=O)O)cc2s1	9%	9%	79*	2%	27*
c1csc(-c2ncc3ccccn23)c1	-1%	0%	68*	-11%	40*
Fc1cccc(NC(=S)NNc2c3ccccc3nc3ccccc23)c1	.	-1%	17	0%	8
C[C@@H]1C[C@H]2OC(=O)C3(CO3)[C@H]2[C@H](O)[C@]2(C)C(=O)C3OC3[C@@H]12 (stereo partly specified)	10%	-3%	40*	8%	21*
CC(=O)/C(N=Nc1c(C)n(C)n(-c2ccccc2)c1=O)=C(\C)O	.	-14%	-15	-2%	3
OC(c1ccc(Cl)cc1)C(O)c1nc2ccccc2[nH]1 (stereo unspecified)	4%	-1%	-10	1%	2
COc1ccc(OC(=O)CCCN2C(=O)c3ccccc3C2=O)cc1	-4%	1%	-10	-1%	-2
CS(=O)(=O)Nc1cccc(C2=NN(S(C)(=O)=O)C(c3ccc4c(c3)OCO4)C2)c1 (stereo unspecified)	-14%	2%	50*	3%	25*
O=C(CN(C(=O)c1csnn1)c1ccc(F)cc1)NCc1ccc2c(c1)OCO2	1%	-4%	-3	.	-3
CCOC(=O)c1ccc(NC(=O)NCc2ccccc2OC)cc1	-9%	1%	15	-2%	3
CC(C)CC(NC(N)=O)C(=O)OCC(=O)Nc1ccc(OC(F)F)cc1 (stereo unspecified)	.	2%	-3	-2%	0
COC(=O)c1ccccc1SCC(=O)Nc1ccc(N2CCOCC2)cc1	12%	0%	55*	.	37*
NC(=O)c1ccccc1NCC(=O)c1ccc(F)cc1	-6%	0%	48*	-3%	29*
O=C(CN(C(=O)c1csnn1)c1cccc2ccccc12)NCc1ccc(F)cc1	-10%	9%	-7	6%	8
COc1ncc2nc(CCc3ccccc3)c(=O)n(Cc3ccc(F)cc3)c2n1	.	.	.	-4%	.
CC1Oc2ccccc2N(CC(=O)c2ccc(F)cc2)C1=O (stereo unspecified)	.	-1%	18	-1%	23
OC(Cc1ccccc1)(Cc1ccccc1)c1ccccc1	-19%	.	.	.	.
COc1cccc([C@@H]2Oc3ccc(OC)cc3[C@H](O)[C@H]2O)c1	.	.	.	3%	.
Cc1cc(C)c2c(c1)/C(=N\N=c1\sc3ccccc3n1C)C(=O)N2	-2%	-1%	28	-3%	-1
SMILES	NS1 inh	LmPK inh	Shiga toxin inh	Giardia FBPA inh	CHX counter
Cc1cc(O)c(C(=O)Nc2cccc(Cl)c2)c(=O)n1C	-2%	-8%	47*	.	33
COc1cccc(/C=N/Nc2nnc(C)n2N)c1O	-6%	4%	19	-11%	17
O=C(COC(=O)c1ccccc1C(=O)c1ccccc1)Nc1cccc([N+](=O)[O-])c1	?	-3%	30*	-10%	19*
O=C(c1ccc(CSc2nc3ccncc3[nH]2)cc1)N1CCCCCC1	2%	-26%	39	0%	18*
c1ccc2sc(N3CN(CCN4CCOCC4)CN(c4nc5ccccc5s4)C3)nc2c1	-63%	2%	17	-1%	8
CCOC(=O)CCN1C(=O)[C@H]2[C@H]3[C@H](O)[C@H](O)C/C(=N/NC(=O)OCc4ccc(OC)cc4)[C@H]3CC[C@@H]2C1=O	.	.	.	4%[12.9 µM]	.
CCN(CC)S(=O)(=O)c1ccc(OC)c(NC(=S)Nc2cccc(C)c2)c1	22%	4%	28	-3%	1
Cc1ccc(-c2nc3ccccc3s2)cc1S(=O)(=O)N1CCCC1	15%	2%	43	0%	30*
